# From PubChem BioAssay (NCATS)
# Results filed as inconclusive are left out. Entries that show only a call come without a potency. Calls of active or inactive are those of the source. The call rests on the fitted dose curve; in most records, active means well fitted curve in the direction sought with a large enough effect; inconclusive means small, poorly fitted or top-dose-only effect, or another doubt; inactive means no such curve, though single readings can be large; an effect the other way counts as inactive or inconclusive.
# Key:
# [1] = qHTS of pediatric cancer cell lines to identify multiple opportunities for drug repurposing: Primary screen for U-2 OS cells (AID 1347096); further: nearly all actives have a fitted effect of over 50% in size
# Procedure, shortened: (§1)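 Cells (500-1,000/well) rested 5 h, then received compounds for 48 h; metabolically active cells were measured by CellTiter-Glo luminescence. Final concentrations spanned up to 46 µM (MIPE, 11-point) or 0.59 nM-46 µM (NPC, 8-point) in primary screens, 11-point in follow-ups.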
# [2] = qHTS of pediatric cancer cell lines to identify multiple opportunities for drug repurposing: Primary screen for Saos-2 cells (AID 1347097); further: nearly all actives have a fitted effect of over 40% in size; further: potency means the concentration at half of the fitted maximal effect
# Procedure, shortened: (§2)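 Plated cells (500-1,000 per well, growth media) were allowed to settle for 5 hours, treated with compound dilutions for 48 hours, then lysed with CellTiter-Glo for 15 min at room temperature before luminescence reading.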
# [3] = qHTS of pediatric cancer cell lines to identify multiple opportunities for drug repurposing: Primary screen for NB1643 cells (AID 1347099); further: nearly all actives have a fitted effect of over 50% in size; further: potency means the concentration at half of the fitted maximal effect
# Procedure, shortened: as §2
# [4] = qHTS of pediatric cancer cell lines to identify multiple opportunities for drug repurposing: Primary screen for LAN-5 cells (AID 1347100); further: potency means the concentration at half of the fitted maximal effect
# Procedure, shortened: as §1
# [5] = qHTS of pediatric cancer cell lines to identify multiple opportunities for drug repurposing: Primary screen for Rh18 cells (AID 1347102); further: nearly all actives have a fitted effect of over 65% in size; further: potency means the concentration at half of the fitted maximal effect
# Procedure, shortened: as §1
# [6] = qHTS of pediatric cancer cell lines to identify multiple opportunities for drug repurposing: Primary screen for OHS-50 cells (AID 1347103); further: nearly all actives have a fitted effect of over 40% in size; further: potency means the concentration at half of the fitted maximal effect
# Procedure, shortened: as §1
# [7] = qHTS of pediatric cancer cell lines to identify multiple opportunities for drug repurposing: Primary screen for RD cells (AID 1347104); further: nearly all actives have a fitted effect of over 55% in size; further: potency means the concentration at half of the fitted maximal effect
# Procedure, shortened: as §2
# [8] = qHTS of pediatric cancer cell lines to identify multiple opportunities for drug repurposing: Primary screen for MG 63 (6-TG R) cells (AID 1347105); further: nearly all actives have a fitted effect of over 50% in size; further: potency means the concentration at half of the fitted maximal effect
# Procedure, shortened: as §2
# [9] = qHTS of pediatric cancer cell lines to identify multiple opportunities for drug repurposing: Primary screen for BT-12 cells (AID 1347101); further: nearly all actives have a fitted effect of over 25% in size; further: potency means the concentration at half of the fitted maximal effect
# Procedure, shortened: as §1
# [10] = qHTS of pediatric cancer cell lines to identify multiple opportunities for drug repurposing: Primary screen for SK-N-SH cells (AID 1347098); further: nearly all actives have a fitted effect of over 65% in size; further: potency means the concentration at half of the fitted maximal effect
# Procedure, shortened: as §1
SMILES,Potency [1],Potency [2],Potency [3],Potency [4],Potency [5],Potency [6],Potency [7],Potency [8],Potency [9],Potency [10]
CC(Cc1ccccc1)NCCn1cnc2c1c(=O)n(C)c(=O)n2C (centres undefined),inactive,inactive,inactive,inactive,inactive,inactive,inactive,inactive,–,–
O=C(O)c1ccc(=O)[nH]c1,inactive,inactive,inactive,inactive,inactive,inactive,inactive,inactive,inactive,–
COc1cccc([C@@]2(O)CCCC[C@@H]2CN(C)C)c1,–,inactive,inactive,inactive,inactive,inactive,inactive,inactive,inactive,inactive
CC(C)NC(C)C,inactive,inactive,inactive,inactive,inactive,inactive,inactive,inactive,inactive,–
C[C@]12CC[C@@H]3c4ccc(OC(=O)N(CCCl)CCCl)cc4CC[C@H]3[C@@H]1CC[C@@H]2O,inactive,–,inactive,inactive,–,–,inactive,inactive,inactive,inactive
CC(C)c1cccc(C(C)C)c1O,inactive,inactive,inactive,inactive,–,inactive,inactive,inactive,–,–
CC(C)=CC1C(C(=O)OCN2C(=O)C3=C(CCCC3)C2=O)C1(C)C (centres undefined),inactive,–,–,–,inactive,inactive,inactive,inactive,–,–
CNCC(=O)c1ccc(O)c(O)c1,inactive,inactive,inactive,inactive,–,inactive,inactive,inactive,inactive,–
c1ccc2c(c1)sc1ccccc12,inactive,–,inactive,inactive,inactive,inactive,inactive,inactive,inactive,–
CCCCCCC(=O)CCCCCC/C=C/C[C@@H](O)[C@H](O)[C@@](N)(CO)C(=O)O,inactive,–,inactive,inactive,inactive,–,inactive,–,inactive,inactive
CC1(C)C(C=C(Cl)Cl)C1C(=O)OC(C#N)c1cccc(Oc2ccccc2)c1 (centres undefined),inactive,inactive,inactive,inactive,–,inactive,inactive,inactive,inactive,–
CCC(C)C(C)(COC(N)=O)COC(N)=O (centres undefined),inactive,inactive,inactive,inactive,inactive,inactive,inactive,inactive,inactive,–
COP(=S)(OC)Oc1ccc(SC)c(C)c1,inactive,inactive,inactive,inactive,–,inactive,inactive,inactive,inactive,–
CCN(CC)C(=O)[C@@H]1C=C2c3cccc4[nH]cc(c34)C[C@H]2N(C)C1,inactive,–,inactive,71.3 µM (active),inactive,inactive,inactive,inactive,inactive,–
CCCOC(=O)c1cncn1C(C)c1ccccc1 (centres undefined),–,inactive,inactive,inactive,inactive,inactive,inactive,inactive,inactive,inactive
CN1C(=O)CCS(=O)(=O)C1c1ccc(Cl)cc1 (centres undefined),inactive,inactive,inactive,inactive,inactive,inactive,inactive,inactive,inactive,–
C[C@@H](N)[C@@H](O)c1ccccc1,inactive,inactive,inactive,inactive,–,inactive,inactive,inactive,inactive,–
NCCc1ccc(O)cc1,inactive,inactive,inactive,inactive,–,inactive,inactive,inactive,inactive,–
O=C1c2ccccc2C(=O)C1C(=O)C(c1ccccc1)c1ccccc1,inactive,–,inactive,–,inactive,–,inactive,–,inactive,inactive

SMILES,Potency [1],Potency [2],Potency [3],Potency [4],Potency [5],Potency [6],Potency [7],Potency [8],Potency [9],Potency [10]
CC(=O)OCC1=C(C(=O)O)N2C(=O)[C@@H](N)[C@H]2SC1,inactive,inactive,inactive,inactive,inactive,inactive,inactive,inactive,inactive,–
CCC(C)(C)c1ccc(O)cc1,inactive,inactive,inactive,inactive,inactive,–,inactive,inactive,inactive,–
COC1CC(=C(c2cccs2)c2cccs2)C[N+](C)(C)C1 (centres undefined),inactive,inactive,inactive,inactive,inactive,inactive,inactive,inactive,–,–
COc1c2c(cc3c1OCO3)CCN(C)C2,inactive,–,inactive,inactive,inactive,–,inactive,inactive,inactive,inactive
O=C1CN=C(c2ccccc2)c2cc([N+](=O)[O-])ccc2N1,inactive,–,inactive,inactive,inactive,inactive,inactive,inactive,inactive,inactive
O=c1oc2ccccc2c(O)c1Cc1c(O)c2ccccc2oc1=O,inactive,inactive,inactive,inactive,–,inactive,inactive,inactive,inactive,–
O=c1[nH]c2ccccc2n1C1CCNCC1,inactive,inactive,inactive,inactive,inactive,inactive,inactive,inactive,inactive,–
CCN(CCO)CCn1c(Cc2ccccc2)nc2c1c(=O)n(C)c(=O)n2C,inactive,inactive,inactive,inactive,–,inactive,inactive,inactive,inactive,–
CCOP(=S)(OCC)Oc1ccc2c(C)c(Cl)c(=O)oc2c1,inactive,inactive,inactive,–,inactive,inactive,inactive,inactive,inactive,–
O=C(CCCN1CCC2(CC1)C(=O)NCN2c1ccccc1)c1ccc(F)cc1,inactive,–,inactive,inactive,inactive,–,inactive,inactive,–,–
CNC(C)(C)Cc1ccccc1,inactive,inactive,inactive,inactive,inactive,inactive,inactive,inactive,inactive,–
C[C@]12CC[C@@H]3c4ccc(OC(=O)N(CCCl)CCCl)cc4CC[C@H]3[C@@H]1CC[C@@H]2OP(=O)(O)O,inactive,–,inactive,inactive,inactive,inactive,inactive,inactive,inactive,–
O=c1[nH]oc2c1CCNC2,–,inactive,inactive,inactive,inactive,inactive,inactive,inactive,inactive,inactive
COc1cc(CCN)cc(OC)c1OC,–,inactive,inactive,inactive,inactive,inactive,inactive,inactive,inactive,–
C#C[C@]1(O)CC[C@H]2[C@@H]3CCC4=CC(=O)CC[C@]4(C)[C@H]3CC[C@@]21C,–,inactive,inactive,inactive,inactive,inactive,inactive,inactive,inactive,–
CC(NC(C)(C)C)C(=O)c1cccc(Cl)c1 (centres undefined),–,inactive,inactive,inactive,inactive,inactive,inactive,inactive,inactive,inactive
COC(=O)C(Cl)C(=O)OC,–,inactive,inactive,inactive,–,inactive,inactive,inactive,inactive,inactive
C[C@@H]1CC2=CC(=O)CC[C@@H]2[C@H]2CC[C@@]3(C)[C@@H](CC[C@]3(C)O)[C@@H]21,–,inactive,inactive,inactive,inactive,–,inactive,inactive,–,inactive
C[C@]12CCC(=O)C=C1CC[C@@H]1[C@@H]2CC[C@]2(C)C(=O)CC[C@@H]12,–,inactive,inactive,inactive,inactive,–,inactive,inactive,inactive,inactive

SMILES,Potency [1],Potency [2],Potency [3],Potency [4],Potency [5],Potency [6],Potency [7],Potency [8],Potency [9],Potency [10]
C[C@]12Cc3cn[nH]c3C[C@@H]1CC[C@@H]1[C@@H]2CC[C@@]2(C)[C@H]1CC[C@]2(C)O,–,26.6 µM (active),–,–,inactive,–,inactive,inactive,inactive,–
C=CCN1C[C@H](C)N([C@H](c2ccc(C(=O)N(CC)CC)cc2)c2cccc(OC)c2)C[C@H]1C,–,inactive,inactive,inactive,–,inactive,inactive,inactive,inactive,–
Cc1ncsc1CCCl,–,inactive,inactive,inactive,–,inactive,inactive,inactive,inactive,–
C[C@]12CC[C@H]3[C@@H](CCC4=CC(=O)CC[C@@H]43)[C@@H]1CC[C@@H]2OC(=O)CCC1CCCCC1,–,–,inactive,–,–,–,inactive,inactive,inactive,–
COc1ccc2c3c1O[C@H]1[C@H](O)CC[C@H]4[C@@H](C2)N(C)CC[C@@]341,–,inactive,inactive,inactive,–,inactive,inactive,inactive,inactive,inactive
C=CCC1(C(C)CC)C(=O)NC(=O)NC1=O (centres undefined),–,inactive,inactive,inactive,inactive,inactive,inactive,inactive,inactive,–
Nc1ccccc1C(=O)O,–,inactive,inactive,inactive,–,inactive,inactive,inactive,inactive,–
CN1CCC(O)(c2ccc(F)cc2)C(C(=O)c2ccc(F)cc2)C1 (centres undefined),–,inactive,inactive,inactive,inactive,inactive,inactive,inactive,inactive,–
COc1cccc2c1C(=O)c1c(O)c3c(c(O)c1C2=O)C[C@@](O)(C(=O)CO)CC3OC1CC(N2CCOC(OC)C2)C(O)C(C)O1 (some centres undefined),–,–,0.0266 µM (active),–,0.0596 µM (active),0.0347 µM (active),0.0841 µM (active),0.0211 µM (active),0.0692 µM (active),0.0217 µM (active)
C[C@]12CC[C@H]3[C@@H](CC[C@@]45O[C@H]4C(O)=C(C#N)C[C@]35C)[C@H]1CC[C@H]2O,–,–,13.2 µM (active),16.6 µM (active),inactive,inactive,29.6 µM (active),–,–,12.1 µM (active)
c1ccc(N2CCNCC2)cc1,–,inactive,inactive,inactive,–,inactive,inactive,inactive,inactive,–
CC(C)C[C@H](CN)CC(=O)O,–,inactive,–,inactive,–,inactive,inactive,inactive,inactive,–
O=C1OC(CCN2CCCCC2)OC1(c1ccccc1)c1ccccc1 (centres undefined),–,inactive,–,4.73 µM (active),–,inactive,inactive,–,inactive,–
CCCCC/C=C\C/C=C\C/C=C\C/C=C\CCCC(=O)NCC(=O)O,–,–,inactive,inactive,–,inactive,inactive,inactive,inactive,–
COP(=S)(OC)Oc1cc(Cl)c(Cl)cc1Cl,–,inactive,inactive,inactive,inactive,inactive,inactive,inactive,inactive,inactive
O=C1OC(c2ccc(O)c(S(=O)(=O)O)c2)(c2ccc(O)c(S(=O)(=O)O)c2)c2c(Br)c(Br)c(Br)c(Br)c21,–,inactive,inactive,inactive,–,inactive,inactive,inactive,inactive,inactive
C[N+]1(CCF)[C@@H]2CC[C@H]1CC(OC(=O)C(O)(c1ccccc1)c1ccccc1)C2 (some centres undefined),–,inactive,inactive,inactive,–,inactive,inactive,inactive,inactive,inactive
COc1cccc(C(=O)CCN[C@@H](C)[C@H](O)c2ccccc2)c1,–,–,–,–,inactive,–,–,–,inactive,30.7 µM (active)
O=C(Nc1ccc(Br)cc1)c1cc(Br)cc(Br)c1O,–,–,9.44 µM (active),–,–,21.9 µM (active),–,33.5 µM (active),27.6 µM (active),34.4 µM (active)
